Entries with a potency or affinity are not part of this list. Records with an inconclusive call do not appear. Calls of active or inactive are those of the source. Unless noted, the rule behind the calls is not given here.
How the values were obtained:
[1] = RMG-1 ovarian cancer cell viability loss – cherry-pick, dose response (AID 687029;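 active = signal drop whose fitted half-maximal concentration is at most twice the top valid dose, in every test run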;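 note: cells exposed to compound for 96 hours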)
[2] = IOSE-T80 viability loss, PAX8-independent line – cell-based, cherry-pick, selectivity assay for PAX8 inhibitor project, dose response (AID 687032;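 active = fitted half-maximal concentration for viability loss no higher than twice the top valid dose, in every repeat run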;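 note: cells exposed to compound for 96 h before reading; 0% = neutral control wells and -100% = 2 µM mitoxantrone kill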)
[3] = CMV-driven luciferase expression suppression in HEK293 – cell-based, luminescence, dry powder, counter-screen for Pax8 inhibitor project, dose response (AID 743020;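 active = signal-lowering compounds whose fitted half-maximal concentration is at or below twice the top tested dose in every run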;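 note: HEK293 cells stably expressing the CMV luciferase reporter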)
[4] = general cell-killing toxicity readout – plate reader, dry powder samples, cytotoxicity control for PAX8 inhibitor project, dose response (AID 743021)
[5] = IGROV1 cell killing – plate reader, dry powder samples, PAX8 inhibitor project, dose response (AID 743043);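 note: more negative means fewer viable cells or more cytotoxicity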
[6] = OVCAR-3 cell viability loss – plate reader, dry powder samples, PAX8 inhibitor project, dose response (AID 743044); details: max activity: at 35 µM, hits give low values unless noted
[7] = toxicity toward immortalized ovarian surface epithelium – cell-based, plate reader, dry powder samples, cytotoxicity control for PAX8 inhibitor project, dose response (AID 743045);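 note: 0% = neutral control median and -100% = positive control median; more negative values mean more cell killing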
[8] = A2780 cell killing – plate reader, dry powder samples, cytotoxicity control, dose response (AID 743046);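 note: 0% = neutral control wells and -100% = cytotoxic reference compound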
[9] = OVCAR8 cell viability loss – plate reader, dry powder samples, PAX8 project, dose response (AID 743197)

Measured: max activity

COc1ccc(NC(=O)Nc2ccc3c(c2)CC(=O)N([C@@H](C)CO)C[C@@H](C)[C@@H](CN(C)Cc2ccc(Oc4ccccc4)cc2)O3)cc1
inactive: [1] | [2] | [3] | [4] | [5] | [6] 14.4% [at 18 µM, hits give low values] | [7] | [8] | [9]

C[C@@H]1CCCCO[C@H](CN(C)S(=O)(=O)c2ccc(Cl)cc2)[C@@H](C)CN([C@@H](C)CO)C(=O)c2cc(NC(=O)CCC(F)(F)F)ccc2O1
inactive: [1] | [2] | [3] | [4] | [5] | [6] 17.2% [at 2.1 µM, hits give low values] | [7] | [8] | [9]

C[C@H](CO)N1C[C@H](C)[C@H](CN(C)C(=O)Nc2ccc(-c3cccs3)cc2)OCc2cnnn2CCCC1=O
inactive: [1] | [2] | [3] | [4] | [5] | [6] -11.7% | [7] | [8] | [9]

C[C@@H]1CN([C@H](C)CO)C(=O)c2cc(NC(=O)Nc3ccc(F)cc3)ccc2O[C@@H](C)CCCCO[C@H]1CN(C)Cc1ccc(Cl)c(Cl)c1
inactive: [1] | [2] | [3] | [4] | [5] | [6] 26% | [7] | [8] | [9]

C[C@@H]1CN([C@@H](C)CO)C(=O)Cc2cc(NC(=O)Nc3ccc(C(F)(F)F)cc3)ccc2O[C@H]1CN(C)Cc1ccc(Cl)c(Cl)c1
inactive: [1] | [2] | [3] | [4] | [5] | [6] 9.21% [at 0.26 µM, hits give low values] | [7] | [8] | [9]

CCCC(=O)Nc1ccc2c(c1)C(=O)N(C)C[C@@H](OC)[C@H](C)CN(Cc1ccc(-c3ccccn3)cc1)[C@H](C)CO2
inactive: [1] | [2] | [3] | [4] | [5] | [6] 8.7% [at 0.5 µM, hits give low values] | [7] | [8] | [9]

COc1ccc(NC(=O)Nc2ccc3c(c2)C(=O)N([C@@H](C)CO)C[C@@H](C)[C@@H](CN(C)Cc2ccc(C(F)(F)F)cc2)OCCCC[C@@H](C)O3)cc1
inactive: [1] | [2] | [3] | [4] | [5] | [6] -11.3% | [7] | [8] | [9]

C[C@@H]1CCCCO[C@H](CN(C)S(=O)(=O)c2cccs2)[C@H](C)CN([C@@H](C)CO)C(=O)c2cc(NC(=O)CCC(F)(F)F)ccc2O1
inactive: [1] | [2] | [3] | [4] | [5] | [6] -17.7% | [7] | [8] | [9]

C[C@@H]1CN([C@@H](C)CO)C(=O)c2cc(N(C)C)ccc2O[C@@H]1CN(C)Cc1ccc(Oc2ccccc2)cc1
inactive: [1] | [2] | [3] | [4] | [5] | [6] -18.3% | [7] | [8] | [9]

C[C@@H]1CCCCO[C@@H](CN(C)C(=O)Cc2ccccc2)[C@@H](C)CN([C@@H](C)CO)C(=O)c2cc(NC(=O)Nc3ccc(C(F)(F)F)cc3)ccc2O1
inactive: [1] | [2] | [3] | [4] | [5] | [6] -12.2% [at 16 µM, hits give low values] | [7] | [8] | [9]

C[C@@H]1CCCCO[C@@H](CN(C)Cc2ccc(C(F)(F)F)cc2)[C@H](C)CN([C@H](C)CO)C(=O)c2cc(NC(=O)Cc3ccccc3)ccc2O1
inactive: [1] | [2] | [3] | [4] | [5] | [6] -36.2% | [7] | [8] | [9]

C[C@H](CO)N1C[C@H](C)[C@@H](CN(C)Cc2ccc(Cl)c(Cl)c2)OCCCC[C@H](C)Oc2ccc(NC(=O)Nc3ccccc3)cc2C1=O
inactive: [1] | [2] | [3] | [4] | [5] | [6] -26.8% [at 0.26 µM, hits give low values] | [7] | [8] | [9]

C[C@H](CO)N1C[C@H](C)[C@@H](CN(C)C(=O)Nc2ccc(F)cc2)OCc2ccccc2-c2c(n(C)c3ccccc23)C1=O
inactive: [1] | [2] | [3] | [4] | [5] | [6] 31.5% | [7] | [8] | [9]

Cc1ccc(S(=O)(=O)N(C)C[C@H]2Oc3ccc(NC(=O)Nc4ccc(C(F)(F)F)cc4)cc3CC(=O)N([C@@H](C)CO)C[C@H]2C)cc1
inactive: [1] | [2] | [3] | [4] | [5] | [6] 15.5% [at 0.26 µM, hits give low values] | [7] | [8] | [9]

C[C@@H]1CN([C@@H](C)CO)C(=O)c2cc(NC(=O)Nc3ccc4c(c3)OCO4)ccc2O[C@@H]1CN(C)C(=O)Nc1ccc(C(F)(F)F)cc1
inactive: [1] | [2] | [3] | [4] | [5] | [6] 51.3% [at 0.26 µM, hits give low values] | [7] | [8] | [9]

COc1ccc(S(=O)(=O)Nc2ccc3c(c2)CC(=O)N([C@H](C)CO)C[C@H](C)[C@@H](CN(C)Cc2ccc(-c4ccccc4)cc2)O3)cc1
inactive: [1] | [2] | [3] | [4] | [5] | [6] 36.7% [at 2.1 µM, hits give low values] | [7] | [8] | [9]

Cc1ccc(S(=O)(=O)Nc2ccc3c(c2)CC(=O)N([C@H](C)CO)C[C@H](C)[C@@H](CN(C)Cc2ccc(Cl)c(Cl)c2)O3)cc1
inactive: [1] | [2] | [3] | [4] | [5] | [6] 29.2% [at 0.26 µM, hits give low values] | [7] | [8] | [9]

CC(C)CC#Cc1ccc2c(c1)O[C@@H](CN(C)Cc1ccncc1)[C@H](C)CN([C@@H](C)CO)S2(=O)=O
inactive: [1] | [2] | [3] | [4] | [5] | [6] 11.2% [at 4.2 µM, hits give low values] | [7] | [8] | [9]

C[C@@H]1CN([C@@H](C)CO)C(=O)c2cc(NS(=O)(=O)c3ccc(Cl)cc3)ccc2O[C@@H](C)CCCCO[C@H]1CN(C)Cc1ccc(C(F)(F)F)cc1
inactive: [1] | [2] | [3] | [4] | [5] | [6] 22.1% [at 16 µM, hits give low values] | [7] | [8] | [9]

C[C@@H]1CCCCO[C@H](CN(C)Cc2ccncc2)[C@H](C)CN([C@@H](C)CO)C(=O)c2cc(NC(=O)Nc3ccc(C(F)(F)F)cc3)ccc2O1
inactive: [1] | [2] | [3] | [4] | [5] | [6] -11.1% [at 0.26 µM, hits give low values] | [7] | [8] | [9]

C[C@H](CO)N1C[C@H](C)[C@@H](CN(C)Cc2ccc(Cl)c(Cl)c2)OCCCC[C@H](C)Oc2ccc(NS(=O)(=O)c3ccccc3)cc2C1=O
inactive: [1] | [2] | [3] | [4] | [5] | [6] -29.2% [at 2.1 µM, hits give low values] | [7] | [9]

Cc1noc(C)c1S(=O)(=O)Nc1ccc2c(c1)C(=O)N([C@@H](C)CO)C[C@H](C)[C@H](CN(C)C(=O)Nc1ccc(C(F)(F)F)cc1)OCCCC[C@H](C)O2
inactive: [1] | [2] | [3] | [4] | [5] | [6] -38.6% | [7] | [9]

C[C@@H]1CCCCO[C@@H](CN(C)S(=O)(=O)c2ccc(Cl)cc2)[C@H](C)CN([C@@H](C)CO)C(=O)c2cc(NS(=O)(=O)c3ccc(Cl)cc3)ccc2O1
inactive: [1] | [2] | [3] | [4] | [5] | [6] -34.3% [at 16 µM, hits give low values] | [7] | [8] | [9]

O=C(Nc1ccc(F)cc1)N1CCCCN2[C@@H](CO)[C@@H](c3ccc(-c4cccc(F)c4)cc3)[C@@H]2C1
inactive: [1] | [2] | [3] | [4] | [5] | [6] -20% | [7] | [9]

C[C@@H]1CN([C@@H](C)CO)C(=O)c2cccc(NC(=O)c3ccncc3)c2O[C@@H]1CN(C)S(=O)(=O)c1cccs1
inactive: [1] | [2] | [3] | [4] | [5] | [6] 14.9% [at 2.1 µM, hits give low values] | [7] | [9]

C[C@@H]1CN([C@H](C)CO)C(=O)c2cc(NS(=O)(=O)c3ccc(F)cc3)ccc2O[C@@H](C)CCCCO[C@@H]1CN(C)CC1CCCCC1
not listed: [6] | [8] | [9]
inactive: all other assays above

C[C@H](CO)N1C[C@H](C)[C@H](CN(C)Cc2ccc(Cl)c(Cl)c2)OCCCC[C@H](C)Oc2ccc(NC(=O)Nc3ccccc3)cc2C1=O
inactive: [1] | [2] | [3] | [4] | [5] | [6] -25.9% [at 0.26 µM, hits give low values] | [7] | [9]

C[C@@H]1CN([C@@H](C)CO)C(=O)c2cc(NC(=O)Nc3cccc4ccccc34)ccc2O[C@@H]1CN(C)Cc1ccc2c(c1)OCO2
inactive: [1] | [2] | [3] | [4] | [5] | [6] 8.89% | [7] | [9]

From PubChem BioAssay
